Experimental data as given in PubChem BioAssay (EPA / NIEHS).
Several values for one entry are separate records, joined by “and”; a condition that tells them apart may be missing. Equal values may be shown once. Results filed as inconclusive are left out. Activity calls are given as the source filed them. How the source made its calls, unless noted: active means hit-call score of the fitted dose curve at least 0.9, where 1 is the maximum; inactive means score below 0.9.

Tested on: not listed separately
Assay: IUF_NPC2b_neuronal_migration_120hr: Leibniz Research Institute for Environmental Medicine (IUF) 120-hour Neural Progenitor Cell Migration Assay for Neuron Migration (NPC2b) (AID 2284300)
Conditions: not given
In short: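 Primary human fetal cortex neural progenitor spheres (0.3 mm) plated on poly-D-lysine/laminin in N2 differentiation medium, exposed 120 h with half-medium refresh at day 3. TUBB3-stained neuron distance from sphere core, normalized to radial glia migration, versus DMSO.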

SMILES | outcome | AC50
CCOP(=S)(OCC)SCSC(C)(C)C | inactive | –
C=CC(N)=O | inactive | –
CO/C=C(/C(=O)OC)c1ccccc1COc1cccc(C(F)(F)F)n1 | – | 50 µM (active)
O=S(=O)(O)C(F)(F)C(F)(F)C(F)(F)C(F)(F)C(F)(F)C(F)(F)F | inactive | –
O=S(=O)(O)C(F)(F)C(F)(F)C(F)(F)C(F)(F)F | inactive | –

Tested on: not listed separately
Assay: IUF_NPC3_neuronal_differentiation_120hr: Leibniz Research Institute for Environmental Medicine (IUF) 120-hour Neuronal Differentiation Assay (NPC3) (AID 2284301)
Conditions: not given
Method: IUF_NPC2-5 is a cell-based, multiplexed assay that uses hNPC, a human primary neural progenitor cells, with measurements taken at 72 or 120 hours after chemical dosing in a 96-well plate. Human neural progenitor cells (hNPC) are generated from human fetal brain cortex at gestational week (GW) 16-19. In the neural progenitor cell migration and differentiation assay (NPC2-5), hNPCs grown as spheres are plated on an extracellular matrix and migrate and differentiate out of the sphere core. The processes radial glia migration, neuronal and oligodendrocyte migration as well as neuronal differentiation, neuronal morphology and oligodendrocyte differentiation are studied using automated phase contrast imaging and automated fluorescence imaging in combination with high content image analysis. In parallel, the cell viability is assessed using an alamar blue viability assay and the cytotoxicity using a lactate dehydrogenase dependent membrane integrity assay.IUF_NPC3_neuronal_differentiation_120hr is one of 12 assay components measured from the IUF_NPC2-5 assay. Neuronal differentiation is determined as the number of all TUBB3 positive cells in percent of the number of Hoechst-positive nuclei in the total neurosphere migration area (see IUF_NPC2a_ glia_migration_120hr) after 120 hr of migration/differentiation. Neurons are automatically identified using a convolutional neural network (CNN) that was trained using manually annotated images of differentiated neurons. Data from the IUF_NPC3_neuronal_differentiation_120hr component was analyzed at the endpoint IUF_NPC3_neuronal_differentiation_120hr in the positive analysis fitting direction relative to DMSO as the negative control and baseline of activity. Using a type of differentiation reporter, gain or loss-of-signal activity can be used to understand developmental effects.
Culture protocol: After the cell expansion period the cells are cultured for up to four weeks in which they are passaged every week as described in 3.6. Between one to three days after passaging spheres at a size of 0.3 mm are picked for the test method. For the assessment of neural progenitor cell migration and differentiation, the spheres are plated on poly-D-lysine/laminin coated 96-well flat bottom plates in differentiation medium (N2) to initiate migration and differentiation. Thereby one 0.3 mm big sphere is plated in the middle of a well. The differentiation medium consists of DMEM and Ham's F12 at a ratio of 3 to 1 supplemented with 1% N2 and 1% penicillin and streptomycin. Within 5 days NPCs radially migrate out of the sphere core and differentiate into radial glia cells (nestin positive), neurons (TUBB3 positive), oligodendrocytes (O4 positive) and astrocytes (GFAP positive). […] Therefore, half of the test condition solution (e.g. solvent control or compound dilution) is replaced by freshly prepared test condition solution.Test Method: Migration distance and cytotoxicity is determined after 72 hours based on brightfield images of each well. […] On the ICC images, migration after 120 hours, neuronal and oligodendrocyte number, neuronal morphology and neuron/oligodendrocyte specific migration is assessed. immunocytochemical staining (ICC) generates an image for each sphere. The plates are scanned using an automated high content imaging device and all nuclei and their positions are determined automatically based on their intensity and size. […]

SMILES | outcome | AC50
CCOP(=S)(OCC)SCSC(C)(C)C | inactive | –
C=CC(N)=O | inactive | –
CO/C=C(/C(=O)OC)c1ccccc1COc1cccc(C(F)(F)F)n1 | – | 22.2 µM (active)
O=S(=O)(O)C(F)(F)C(F)(F)C(F)(F)C(F)(F)C(F)(F)C(F)(F)F | inactive | –
O=S(=O)(O)C(F)(F)C(F)(F)C(F)(F)C(F)(F)F | inactive | –

Tested on: not listed separately
Assay: IUF_NPC4_neurite_length_120hr: Leibniz Research Institute for Environmental Medicine (IUF) 120-hour Neuronal Morphology Assay for Neurite Length (NPC4) (AID 2284302)
Conditions: not given
In short: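 Neurons from differentiating human fetal neural progenitor spheres are scored for average neurite length after five days of compound exposure. Fitting uses DMSO as negative control.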

SMILES | outcome | AC50
CCOP(=S)(OCC)SCSC(C)(C)C | inactive | –
C=CC(N)=O | inactive | –
CO/C=C(/C(=O)OC)c1ccccc1COc1cccc(C(F)(F)F)n1 | – | 19.7 µM (active)
O=S(=O)(O)C(F)(F)C(F)(F)C(F)(F)C(F)(F)C(F)(F)C(F)(F)F | inactive | –
O=S(=O)(O)C(F)(F)C(F)(F)C(F)(F)C(F)(F)F | inactive | –

Read-out: CD69, CD69 (gene 969)
Assay: BSK_LPS_CD69: BioMAP Diversity Plus: LPS Assay for CD69 Biomarker Activity (AID 2284303)
Conditions: primary human HUVEC with PBMC
In short: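 CD69 surface levels were read by ELISA after 24 h chemical treatment of an LPS-stimulated HUVEC plus PBMC co-culture; positive-direction fit against DMSO vehicle.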

SMILES | outcome | AC50
COc1ccc(O)c(C(C)(C)C)c1 | inactive | –
NS(=O)(=O)C(F)(F)C(F)(F)C(F)(F)C(F)(F)C(F)(F)C(F)(F)C(F)(F)C(F)(F)F | – | 38.4 µM (active) and 24.5 µM (active)
O=C(O)C(F)(F)C(F)(F)C(F)(F)C(F)(F)C(F)(F)C(F)(F)C(F)(F)C(F)(F)C(F)(F)F | – | 49.1 µM (active) and 45.4 µM (active)
O=C(O)C(F)(F)C(F)(F)C(F)(F)C(F)(F)C(F)(F)C(F)(F)C(F)(F)C(F)(F)F | – | 41.8 µM (active) and 30 µM (active)
O=S(=O)(O)C(F)(F)C(F)(F)C(F)(F)C(F)(F)C(F)(F)C(F)(F)F | inactive | –
O=S(=O)(O)C(F)(F)C(F)(F)C(F)(F)C(F)(F)F | inactive | –
O=C(O)C(F)(F)C(F)(F)C(F)(F)C(F)(F)C(F)(F)F | inactive | –

Tested on: not listed separately
Assay: IUF_NPC5_oligodendrocyte_differentiation_120hr: Leibniz Research Institute for Environmental Medicine (IUF) 120-hour Oligodendrocyte Differentiation Assay (NPC5) (AID 2284304; active means hit-call score of the fitted dose curve at least 0.9, where 1 is the maximum;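 further: share of O4-positive cells among Hoechst nuclei found by CNN image analysis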)
Conditions: not given
Method: IUF_NPC2-5 is a cell-based, multiplexed assay that uses hNPC, a human primary neural progenitor cells, with measurements taken at 72 or 120 hours after chemical dosing in a 96-well plate. Human neural progenitor cells (hNPC) are generated from human fetal brain cortex at gestational week (GW) 16-19. In the neural progenitor cell migration and differentiation assay (NPC2-5), hNPCs grown as spheres are plated on an extracellular matrix and migrate and differentiate out of the sphere core. The processes radial glia migration, neuronal and oligodendrocyte migration as well as neuronal differentiation, neuronal morphology and oligodendrocyte differentiation are studied using automated phase contrast imaging and automated fluorescence imaging in combination with high content image analysis. In parallel, the cell viability is assessed using an alamar blue viability assay and the cytotoxicity using a lactate dehydrogenase dependent membrane integrity assay.IUF_NPC5_oligodendrocyte_differentiation_120hr is one of 12 assay components measured from the IUF_NPC2-5 assay. Oligodendrocyte differentiation at 120 hr is determined as the number of all O4-positive cells in percent of the number of Hoechst-positive nuclei in the total neurosphere migration area (see IUF_NPC2a_ glia_migration_120hr) after 120 hr of migration/differentiation. Oligodendrocytes are automatically identified using a convolutional neural network (CNN) that was trained using manually annotated images of differentiated oligodendrocytes.Data from the IUF_NPC5_oligodendrocyte_differentiation_120hr component was analyzed at the endpoint IUF_NPC5_oligodendrocyte_differentiation_120hr in the positive analysis fitting direction relative to DMSO as the negative control and baseline of activity. Using a type of differentiation reporter, loss-of-signal activity can be used to understand developmental effects.
Culture protocol: After the cell expansion period the cells are cultured for up to four weeks in which they are passaged every week as described in 3.6. Between one to three days after passaging spheres at a size of 0.3 mm are picked for the test method. […] Therefore, half of the test condition solution (e.g. solvent control or compound dilution) is replaced by freshly prepared test condition solution.Test Method: Migration distance and cytotoxicity is determined after 72 hours based on brightfield images of each well. […] On the ICC images, migration after 120 hours, neuronal and oligodendrocyte number, neuronal morphology and neuron/oligodendrocyte specific migration is assessed. immunocytochemical staining (ICC) generates an image for each sphere. […]

SMILES | outcome | AC50
C=CC(N)=O | inactive | –
CO/C=C(/C(=O)OC)c1ccccc1COc1cccc(C(F)(F)F)n1 | – | 1.51 µM (active)
O=S(=O)(O)C(F)(F)C(F)(F)C(F)(F)C(F)(F)C(F)(F)C(F)(F)F | inactive | –
O=S(=O)(O)C(F)(F)C(F)(F)C(F)(F)C(F)(F)F | inactive | –

Tested on: not listed separately
Assay: IUF_NPC4_neurite_area_120hr: Leibniz Research Institute for Environmental Medicine (IUF) 120-hour Neuronal Morphology Assay for Neurite Area (NPC4) (AID 2284305; active means hit-call score of the fitted dose curve at least 0.9, where 1 is the maximum)
Conditions: not given
In short: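 Endpoint at 120 h: automated imaging of TUBB3/Hoechst-stained differentiating human neural progenitor spheres, neurite area per neuron from skeletonization. DMSO solvent control, not above 0.1%, set the baseline; medium was half-replaced on day 3.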

SMILES | outcome
CCOP(=S)(OCC)SCSC(C)(C)C | inactive
C=CC(N)=O | inactive
CO/C=C(/C(=O)OC)c1ccccc1COc1cccc(C(F)(F)F)n1 | inactive
O=S(=O)(O)C(F)(F)C(F)(F)C(F)(F)C(F)(F)C(F)(F)C(F)(F)F | inactive
O=S(=O)(O)C(F)(F)C(F)(F)C(F)(F)C(F)(F)F | inactive

Tested on: not listed separately
Assay: IUF_NPC2-5_cytotoxicity_72hr: Cytotoxicity Assessment at 72 hours in the Leibniz Research Institute for Environmental Medicine (IUF) Neural Progenitor Cell Migration and Differentiation Assay for Cytotoxicity (NPC2-5) (AID 2284306; active means hit-call score of the fitted dose curve at least 0.9, where 1 is the maximum;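 further: LDH release into supernatant measured by resorufin fluorescence marking membrane damage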)
Conditions: not given
In short: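 Primary human neural progenitor spheres migrate and differentiate on laminin. Compound is present from the start of differentiation, with DMSO kept at or below 0.1%. At 72 h, supernatant LDH is quantified fluorometrically, with values fitted in the positive direction.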

SMILES | outcome
CCOP(=S)(OCC)SCSC(C)(C)C | inactive
C=CC(N)=O | inactive
CO/C=C(/C(=O)OC)c1ccccc1COc1cccc(C(F)(F)F)n1 | inactive
O=S(=O)(O)C(F)(F)C(F)(F)C(F)(F)C(F)(F)C(F)(F)C(F)(F)F | inactive
O=S(=O)(O)C(F)(F)C(F)(F)C(F)(F)C(F)(F)F | inactive

Tested on: not listed separately
Assay: IUF_NPC2-5_cytotoxicity_120hr: Cytotoxicity Assessment at 120 hours in the Leibniz Research Institute for Environmental Medicine (IUF) Neural Progenitor Cell Migration and Differentiation Assay (NPC2-5) (AID 2284307; active means hit-call score of the fitted dose curve at least 0.9, where 1 is the maximum)
Conditions: not given
In short: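 Human fetal neural progenitor spheres (0.3 mm, GW 16-19 cortex) were plated on poly-D-lysine/laminin in N2 differentiation medium and exposed for 120 h, with half-medium refresh at day 3. LDH release into supernatant was read by resorufin fluorescence.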

SMILES | outcome
CCOP(=S)(OCC)SCSC(C)(C)C | inactive
C=CC(N)=O | inactive
CO/C=C(/C(=O)OC)c1ccccc1COc1cccc(C(F)(F)F)n1 | inactive
O=S(=O)(O)C(F)(F)C(F)(F)C(F)(F)C(F)(F)C(F)(F)C(F)(F)F | inactive
O=S(=O)(O)C(F)(F)C(F)(F)C(F)(F)C(F)(F)F | inactive

Tested on: not listed separately
Assay: IUF_NPC2-5_cell_number_120hr: Cell Number Assessment at 120 hours in the Leibniz Research Institute for Environmental Medicine (IUF) Neural Progenitor Cell Migration and Differentiation Assay (NPC2-5) (AID 2284308);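 further: count of Hoechst-stained nuclei in migration zone around plated human neural progenitor spheres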
Conditions: not given
In short: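 Primary human fetal neural progenitor spheres (GW 16-19, 0.3 mm) plated on poly-D-lysine/laminin in N2 differentiation medium, exposed from day 0 for 120 h with half-medium refresh at day 3; Hoechst-positive nuclei counted in migration area versus DMSO control.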

SMILES | outcome | AC50
CCOP(=S)(OCC)SCSC(C)(C)C | inactive | –
C=CC(N)=O | inactive | –
CO/C=C(/C(=O)OC)c1ccccc1COc1cccc(C(F)(F)F)n1 | – | 9.92 µM (active)
O=S(=O)(O)C(F)(F)C(F)(F)C(F)(F)C(F)(F)C(F)(F)C(F)(F)F | inactive | –
O=S(=O)(O)C(F)(F)C(F)(F)C(F)(F)C(F)(F)F | inactive | –
